The test system of test [1] is MDA-MB-231. The experiment in a line: cell viability relative to vehicle unstimulated control (fraction); higher = more viable cells. The following applies: pre-treatment time: 18 h then 24 h IFNg/TNF.
The test system of test [2] is MDA-MB-231. The experiment in a line: kynurenine production, fold change vs DMSO IFNg/TNF control; higher = more kynurenine produced (less inhibition). To be noted: pre-treatment time: 18 h then 24 h IFNg/TNF. The method, boiled down:
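In 96-well plates, MDA-MB-231 cells (7 × 10^4/well) were given 24 h to settle, pre-treated for 18 h with each natural product in 0.1% DMSO, and stimulated for 24 h with IFNγ (1 U/ml) and TNF (6.25 ng/ml) at 37°C. Supernatants were processed with trichloroacetic acid and p-dimethylaminobenzaldehyde and read at 492 nm against 0–100 μM standards. In the first screening round, kynurenine production, as fold change over same-plate cytokine-stimulated vehicle wells, was averaged over duplicate plates.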

The structures appear in SMILES notation. ± gives the standard deviation of the averaged measurements.
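For cell viability relative to vehicle unstimulated control in this document: viability of the cells left after supernatant collection, read with Deep Blue dye added for 4 h, as absorbance at 570 nm minus 600 nm.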

On to `C[C@H](CC[C@@H](O[C@@H]1O[C@H](CO)[C@@H](O)[C@H](O)[C@H]1O)C(C)(C)O)[C@H]1CC[C@@]2(C)[C@@H]3CC=C4[C@@H](CC[C@H](O)C4(C)C)[C@]3(C)[C@H](O)C[C@]12C` [Mogroside I A1] (compound dose: 10 uM), for which, in test [1], the cell viability is 0.881 ± 0.068. In test [2], the kynurenine production was found to be 0.921 ± 0.21.
For `C[C@@H]1C(=O)O[C@H]2C[C@@]34O[C@@H]5OC(=O)[C@H](O)[C@@]56[C@H](C(C)(C)C)[C@H](O)C(OC3=O)[C@]64[C@]21O` (stereo not given in full) [Ginkgolide J] (compound dose: 10 uM), in that order: 0.962 ± 0.014 and 0.875 ± 0.023.
For `C=C1CCC[C@]2(C)CC[C@@H](C(C)(C)O)C[C@@H]12` [Beta-Eudesmol] (compound dose: 10 uM), in that order: 1.077 ± 0.0077 and 0.904 ± 0.14.
The matching figures for `CC(=O)O[C@]12CCC(C)=CC[C@]13CC[C@H]2[C@@](C)(/C=C/C=C(\C)C(=O)O)OC3=O` [Pseudolaric Acid  A] (compound dose: 10 uM): 0.834 ± 0.11 and 0.449 ± 0.12.
As to `C=C(CC[C@@H](C(=O)O)[C@H]1[C@H](O)C[C@@]2(C)C3=C(CC[C@]12C)[C@@]1(C)CC[C@H](OC(C)=O)C(C)(C)[C@@H]1CC3)C(C)C` [Pachymic acid] (compound dose: 10 uM), the cell viability in test [1] is 0.862 ± 0.1. Moreover, the kynurenine production in test [2] turned out to be 0.872 ± 0.093.
In the case of `C/C1=C\CCC2=C[C@@H](OC2=O)c2c(C)coc2C1` [Linderalactone] (compound dose: 10 uM), in test [1], the cell viability was found to be 0.998. In addition, in test [2], the kynurenine production worked out at 0.815 ± 0.018.
The matching figures for `C[C@@H]1C[C@@H]2O[C@@]3(O[C@@H]2C(C)(C)O)[C@H](O)[C@@]2(C)[C@@H]4CC[C@H]5C(C)(C)[C@@H](O)CC[C@@]56C[C@@]46CC[C@]2(C)[C@@H]13` [Cimigenol] (compound dose: 10 uM): 1.03 ± 0.066 and 0.778 ± 0.31.
For `C[C@H]1O[C@@H](O[C@H]2CC[C@@]3(C)[C@@H](CC[C@]4(C)[C@@H]3C=C[C@]35OC[C@@]6(CCC(C)(C)C[C@H]63)[C@H](O)C[C@]54C)[C@]2(C)CO)[C@H](O)[C@@H](O[C@@H]2O[C@H](CO)[C@@H](O)[C@H](O)[C@H]2O)[C@H]1O` [Saikosaponin D] (compound dose: 10 uM), in that order: 0.922 ± 0.044 and 0.603 ± 0.2.
For `C=C(C)C1CC=C(C)CC1` (stereo not drawn) [(s)-(-)-limonene] (compound dose: 10 uM), in that order: 0.944 ± 0.051 and 0.84 ± 0.099.
`CC1(C(=O)O)CCC2(C)CCC3(C)C(=CC(=O)C4C5(C)CCC(O)C(C)(C)C5CCC43C)C2C1` (stereo not drawn) [18β-Glycyrrhetinic acid] (compound dose: 10 uM): the cell viability in test [1] was 1.02 ± 0.17. In test [2], the kynurenine production came to 1.09 ± 0.18.
As to `CC(C)=CCCC(C)CCO` (stereo not given) [Citronellol] (compound dose: 10 uM), the cell viability in test [1] was 1.03 ± 0.057. Moreover, the kynurenine production in test [2] was found to be 0.845 ± 0.25.
Consider `CC(=O)OCC1=C[C@H]2[C@@H]3C(C)(C)[C@]3(OC(C)=O)[C@H](OC(C)=O)[C@@H](C)[C@]2(O)[C@@H]2C=C(C)C(=O)[C@@]2(O)C1` [Phorbol 12,13,20-triacetate] (compound dose: 10 uM), for which, in test [1], the cell viability came to 0.868 ± 0.26. In test [2], the kynurenine production turned out to be 0.8 ± 0.1.
The matching figures for `CC(=O)O[C@@H]1CC[C@@]2(C)[C@@H](CC[C@]3(C)[C@@H]2C(=O)C=C2[C@@H]4[C@@H](C)[C@H](C)CC[C@]4(C)CC[C@]23C)[C@@]1(C)C(=O)O` (compound dose: 10 uM): 1.03 ± 0.031 and 1.06 ± 0.062.
The matching figures for `CC(C)=CCC[C@](C)(O[C@@H]1O[C@H](CO[C@@H]2OC[C@H](O)[C@H](O)[C@H]2O)[C@@H](O)[C@H](O)[C@H]1O)[C@H]1CC[C@]2(C)[C@@H]1[C@H](O)C[C@@H]1[C@@]3(C)CC[C@H](O[C@@H]4O[C@H](CO)[C@@H](O)[C@H](O)[C@H]4O[C@@H]4O[C@H](CO)[C@@H](O)[C@H](O)[C@H]4O)C(C)(C)[C@@H]3CC[C@]12C` [Ginsenoside Rb2] (compound dose: 10 uM): 0.968 ± 0.04 and 0.88 ± 0.14.
For `C[C@@H]1O[C@@H](O[C@H]2[C@H](OC(=O)[C@]34CCC(C)(C)C[C@H]3C3=CC[C@@H]5[C@@]6(C)C[C@H](O)[C@H](O[C@@H]7O[C@H](CO)[C@@H](O)[C@H](O)[C@H]7O)[C@](C)(CO)[C@@H]6CC[C@@]5(C)[C@]3(C)CC4)O[C@H](CO)[C@@H](O[C@@H]3OC[C@@H](O)[C@H](O)[C@H]3O)[C@@H]2O[C@@H]2OC[C@](O)(CO)[C@H]2O)[C@H](O)[C@H](O)[C@H]1O` [Polygalasaponin V] (compound dose: 10 uM), in that order: 0.992 ± 0.027 and 0.803 ± 0.068.

The values are drawn from the supplement of paper PMC13094657.
